Results as given in the antibiotic and cytotoxicity screens of Wong et al. (2023).
Hit rate of the full screen: of about 39,000 compounds, about 1,500 (3.8%) were called active. The entries come from a sample that favours actives as a whole.

System: HSkMC (human skeletal muscle cells)
Assay: cytotoxicity call (relative viability < 0.9)
Details: 10 µM

| SMILES | cytotoxicity call |
| --- | --- |
| C[C@@H]1CC=CC[C@@H](c2cccc(Cl)c2)NC(=O)[C@@H](Cc2ccccc2)N(C)C(=O)c2ccccc2O1 | inactive |
| C[C@H]1COC(=O)[C@H](NC(=O)OCC2c3ccccc3-c3ccccc32)CC=CC[C@@H](CC(=O)NCCO)C(=O)N1 | inactive |
| COc1ccc(S(=O)(=O)N(C)C[C@H]2Oc3ccc(NC(=O)Nc4c(C)noc4C)cc3C(=O)N([C@@H](C)CO)C[C@H]2C)cc1 | inactive |
| CNC(=O)N1CCC(C(N)=O)CC1 | inactive |
| O=C(C[C@H]1CC[C@@H](NC(=O)Cc2ccccn2)[C@H](CO)O1)NCCc1ccncc1 | inactive |
| C[C@@H]1CN([C@H](C)CO)C(=O)c2cccc(NC(=O)Nc3ccc(F)cc3)c2O[C@@H]1CN(C)Cc1ccc(-c2ccccc2)cc1 | inactive |
| CC/C(=C\C(=O)O)c1ccccc1 | inactive |
| C[C@@H]1CN([C@@H](C)CO)C(=O)c2cc(NC(=O)Nc3ccc(F)cc3)ccc2O[C@H]1CN(C)Cc1ccc(Oc2ccccc2)cc1 | inactive |
| C[C@@H]1CCCCO[C@H](CN(C)S(C)(=O)=O)[C@H](C)CN([C@@H](C)CO)C(=O)c2cc(NS(=O)(=O)c3cn(C)cn3)ccc2O1 | inactive |
| CO[C@H]1/C=C\O[C@@]2(C)Oc3c(C)c(O)c4c(O)c(c(/C=N/N=C/N5CCCCC5)c(O)c4c3C2=O)NC(=O)/C(C)=C\C=C/[C@H](C)[C@H](O)[C@@H](C)[C@@H](O)[C@@H](C)[C@H](OC(C)=O)[C@@H]1C | active |
| CN1C(=O)c2cc(NC(=O)C3CCOCC3)ccc2OC[C@@H]2O[C@H](CC(=O)NCc3ccc4c(c3)OCO4)CC[C@@H]21 | inactive |
| CCOc1ccc2nc(C34CC5CC(CC(C5)C3)C4)ccc2c1 | inactive |
| C[C@@H]1CCCCO[C@@H](CN(C)Cc2ccc(C(F)(F)F)cc2)[C@H](C)CN([C@@H](C)CO)C(=O)c2cc(NC(=O)Nc3ccc4c(c3)OCO4)ccc2O1 | inactive |
| COC(=O)c1ccc(O)cc1 | inactive |
| C[C@@H]1CCCCO[C@@H](CN(C)C(=O)C2CCCCC2)[C@@H](C)CN([C@H](C)CO)C(=O)c2cc(NC(=O)Nc3ccc(C(F)(F)F)cc3)ccc2O1 | inactive |
| COc1cc(CN2CCC(C(=O)N[C@@H](c3ccc(F)cc3)c3ccc4ccccc4n3)CC2)cc(OC)c1 | inactive |
| C[C@H]1CN([C@@H](C)CO)C(=O)c2cc(NC(=O)Cc3ccccc3)ccc2O[C@H]1CN(C)Cc1ccc(C(F)(F)F)cc1 | inactive |
| C[C@H](CO)N1C[C@H](C)[C@@H](CN(C)Cc2ccc(Oc3ccccc3)cc2)Oc2ccc(NS(=O)(=O)c3ccc(Cl)cc3)cc2CC1=O | inactive |
| COc1ccc(CC(N)C(=O)NC2C(CO)OC(n3cnc4c(N(C)C)ncnc43)C2O)cc1.Cl.Cl (centres undefined) | active |
| Cc1ccc(S(=O)(=O)Nc2ccc3c(c2)CC(=O)N([C@@H](C)CO)C[C@H](C)[C@H](CN(C)Cc2ccc(-c4ccccc4)cc2)O3)cc1 | active |
| C[C@@H]1CN([C@@H](C)CO)C(=O)Cc2cc(NC(=O)Nc3ccc(C(F)(F)F)cc3)ccc2O[C@H]1CN(C)C(=O)NC1CCCCC1 | inactive |
| CC(C)NC(=O)N(C)C[C@@H]1Oc2ccc(NC(=O)CCCN(C)C)cc2CC(=O)N([C@H](C)CO)C[C@@H]1C | inactive |

| SMILES | cytotoxicity call |
| --- | --- |
| C[C@H](CO)N1C[C@H](C)[C@H](CN(C)CC2CCCCC2)Oc2c(NC(=O)Nc3ccc(F)cc3)cccc2C1=O | inactive |
| CC1CCC2(C(=O)O)CCC3(C)C(=CCC4C5(C)CCC(O)C(C)(C)C5CCC43C)C2C1C (centres undefined) | active |
| C[C@@H]1CCCCO[C@@H](CN(C)C(=O)Nc2ccc(C(F)(F)F)cc2)[C@@H](C)CN([C@H](C)CO)C(=O)c2cc(NC(=O)Cc3ccccc3)ccc2O1 | inactive |
| Cc1noc(C)c1NC(=O)Nc1ccc2c(c1)C(=O)N([C@@H](C)CO)C[C@H](C)[C@H](CN(C)Cc1ccc(C(=O)O)cc1)OCCCC[C@@H](C)O2 | inactive |
| C[C@@H]1CCCCO[C@@H](CN(C)Cc2ccccc2)[C@H](C)CN([C@H](C)CO)C(=O)c2cc(NC(=O)Nc3ccc(C(F)(F)F)cc3)ccc2O1 | inactive |
| CC(C)N(CCOc1c(Br)cc(/C=C/C(=O)NCCCOc2c(Br)cc(CCN(C)C)cc2Br)cc1Br)C(C)C | active |
| COc1ccc(CN(C)C[C@H]2OCCCC[C@@H](C)Oc3ccc(NS(=O)(=O)c4ccc(OC)cc4)cc3C(=O)N([C@@H](C)CO)C[C@H]2C)cc1 | inactive |
| C[C@H](CO)N1C[C@H](C)[C@@H](CN(C)C(=O)c2ccccc2)OCCCC[C@H](C)Oc2ccc(NC(=O)Nc3cccc4ccccc34)cc2C1=O | inactive |
| CCOC(=O)c1c(CN2CCN(c3ccc(C)cc3)CC2)n(-c2ccccc2)c2cc(Br)c(OC)cc12 | inactive |
| Cc1ccc(S(=O)(=O)N(C)C[C@H]2Oc3ccc(NC(=O)C4CC4)cc3C(=O)N([C@H](C)CO)C[C@@H]2C)cc1 | inactive |
| CCNC(=O)[C@@H]1CCCN1C(=O)[C@H](CCCNC(=N)N)NC(=O)[C@H](CC(C)C)NC(=O)[C@@H](CC(C)C)NC(=O)[C@H](Cc1ccc(O)cc1)NC(=O)[C@H](CO)NC(=O)[C@H](Cc1c[nH]c2ccccc12)NC(=O)[C@H](Cc1cnc[nH]1)NC(=O)[C@@H]1CCC(=O)N1 | inactive |
| CNC(=O)C[C@@H]1CC[C@@H]2[C@H](COC[C@H](O)CN2C(=O)Nc2cccc(OC)c2)O1 | inactive |
| C[C@H]1CN([C@@H](C)CO)C(=O)c2cccc(NS(=O)(=O)c3cn(C)cn3)c2O[C@@H]1CN(C)C(=O)NC1CCCCC1 | inactive |
| COc1ccc(cc1)CN1CC[C@]2(CC1)CN([C@@H](CO)c1[nH]c3cc(ccc3c12)OC)C(=O)CN(C)C | inactive |
| CN1CCN(C)C1=O | inactive |
| C[C@H](CO)N1C[C@H](C)[C@H](CN(C)S(=O)(=O)c2ccc(Cl)cc2)Oc2c(NC(=O)c3ccc(-c4nccs4)cc3)cccc2C1=O | inactive |
| CCn1c(-c2nonc2N)nc2cncc(C(=O)N3CC[C@H](N)C3)c21 | active |
| CCC(=O)Oc1ccc2c(c1)CCC1C2CCC2(C)C1CC(OC(=O)CC)C2OC(=O)CC (centres undefined) | inactive |
| C[C@@H]1CN([C@@H](C)CO)C(=O)c2cccc(NC(=O)Nc3ccc(C(F)(F)F)cc3)c2O[C@H]1CN(C)Cc1ccccc1 | active |
| C[C@@H]1CN([C@H](C)CO)C(=O)Cc2cc(NC(=O)Nc3ccc(C(F)(F)F)cc3)ccc2O[C@@H]1CN(C)S(=O)(=O)c1ccc(Cl)cc1 | active |
| COc1cc2nc(N3CCCN(Cc4ccccc4)CC3)nc(NC3CCN(Cc4ccccc4)CC3)c2cc1OC | inactive |
| c1ccc2c(c1)-c1ccc3ccc4cccc5cc-2c1c3c45 | inactive |

| SMILES | cytotoxicity call |
| --- | --- |
| C[C@H](CO)N1C[C@H](C)[C@H](CN(C)Cc2ccc(C(F)(F)F)cc2)Oc2c(NS(=O)(=O)c3ccc(Cl)cc3)cccc2C1=O | active |
| CN(C)CCCNC(=O)C[C@H]1CC[C@H]2[C@@H](COC[C@H](O)CN2C(=O)Nc2cc(Cl)cc(Cl)c2)O1 | inactive |
| C=CC[C@@H](CC(=O)N[C@@H](CO)Cc1ccccc1)C(=O)N[C@@H](C)COC(=O)[C@@H](CC=C)CC(=O)OC(C)(C)C | inactive |
| C[C@H]1CN([C@@H](C)CO)C(=O)c2cc(NC(=O)Nc3ccc(C(F)(F)F)cc3)ccc2O[C@H]1CN(C)C(=O)Nc1ccc(F)cc1 | inactive |
| Cc1ccc(C(=O)N(CCCN)[C@@H](c2nc3cc(Cl)ccc3c(=O)n2Cc2ccccc2)C(C)C)cc1 | active |
| C[C@H](CO)N1C[C@H](C)[C@H](CN(C)C(=O)Nc2ccc(C(F)(F)F)cc2)Oc2ccc(NC(=O)Nc3ccc(C(F)(F)F)cc3)cc2CC1=O | active |
| C[C@H](CO)N1C[C@H](C)[C@H](CN(C)Cc2ccc(Cl)c(Cl)c2)Oc2ccc(NC(=O)Nc3ccc(F)cc3)cc2C1=O | active |
| CCOC(=O)[C@H]1C/C=C/C[C@H](C(=O)OCC)C(=O)O[C@H]2[C@@H](OC)O[C@H](CO)[C@@H](OC(=O)Nc3ccc(Br)cc3)[C@@H]2OC1=O | active |
| C[C@@H]1CN([C@H](C)CO)C(=O)c2cc(NS(=O)(=O)c3ccc(Cl)cc3)ccc2O[C@@H](C)CCCCO[C@@H]1CN(C)Cc1ccc(Cl)c(Cl)c1 | inactive |
| COc1ccc(NC(=O)Nc2ccc3c(c2)CC(=O)N([C@@H](C)CO)C[C@H](C)[C@H](CN(C)Cc2ccc(C(F)(F)F)cc2)O3)cc1 | active |
| C[C@@H]1CN([C@H](C)CO)C(=O)c2cc(NS(=O)(=O)c3ccc(F)cc3)ccc2O[C@H]1CN(C)Cc1ccc(-c2ccccc2)cc1 | inactive |
| C[C@H](CO)N1C[C@H](C)[C@@H](CN(C)C(=O)c2ccncc2)Oc2cc(-c3cccc(C#N)c3)ccc2S1(=O)=O | inactive |
| Cc1ccc(S(=O)(=O)N(C)C[C@H]2Oc3c(NC(=O)Nc4ccc(C(F)(F)F)cc4)cccc3C(=O)N([C@H](C)CO)C[C@@H]2C)cc1 | inactive |
| Oc1cc(O)c2c(c1)OC(c1cc(O)c(O)c(O)c1)C(O)C2c1c(O)cc(O)c2c1OC(c1cc(O)c(O)c(O)c1)C(O)C2c1c(O)cc(O)c2c1OC(c1cc(O)c(O)c(O)c1)C(O)C2 (centres undefined) | inactive |
| C[C@@H](NC(=O)C[C@H]1CC[C@@H](NC(=O)CN2CCOCC2)[C@H](CO)O1)c1ccccc1 | inactive |
| C[C@@H]1CCCCO[C@H](CN(C)S(C)(=O)=O)[C@@H](C)CN([C@H](C)CO)C(=O)c2cc(NS(=O)(=O)c3cccs3)ccc2O1 | inactive |
| C[C@@H]1CN([C@@H](C)CO)C(=O)Cc2cc(NC(=O)Cn3cnnn3)ccc2O[C@@H]1CN(C)Cc1ccncc1 | inactive |
| C[C@H]1CN([C@@H](C)CO)C(=O)Cc2cc(NS(=O)(=O)c3ccc(Cl)cc3)ccc2O[C@@H]1CN(C)Cc1ccc(-c2ccccc2)cc1 | inactive |
| NS(=O)(=O)OC[C@H]1C[C@@H](Nc2ccnc3cc(-c4cccc(SC(F)(F)F)c4)nn23)[C@H](O)[C@@H]1O | active |
| COc1ccc(S(=O)(=O)N(C)C[C@@H]2Oc3ccc(NC(=O)c4ccncc4)cc3CC(=O)N([C@@H](C)CO)C[C@H]2C)cc1 | inactive |
